From PubChem BioAssay (NCI)
Values joined by “and” are separate entries in the source; they are usually repeats but may differ in a detail not shown here. Equal entries are not always repeated. About 79,000 compounds went through this panel and 15% of them were active in at least one assay; those are over-represented in the sample as a whole. A number with no mark means an inactive call. Active and inactive are the calls of the source. No stated cut-off is given here; in the data, active means growth inhibition above about 70%; inactive means the rest.

Experiment: NCI Yeast Anticancer Drug Screen. Data for the cln2 rad14 strain (AID 165);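 further: 0% = growth equal to vehicle treated cultures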
Conditions: S. cerevisiae cln2 rad14 strain, active compounds read high
Description: Growth inhibition of yeast strains with defined genetic alterations is measured as a screen for potential anti-cancer activity. Selected strains with alterations in DNA damage repair or cell cycle control were exposed to compounds and growth inhibition was measured relative to vehicle treated controls. The strain used in this assay is cln2 rad14

[1] = at 5.0 µM (retest, dose inferred, filed as 0.5)
[2] = at 50.0 µM (retest, dose inferred, filed as 5.0)

Structure (SMILES) | growth inhibition [1] | growth inhibition [2] | growth inhibition (at 50.0 µM)
NC1CCCCC1N.Nc1c(N=Nc2ccc(-c3ccc(N=Nc4cc(S(=O)(=O)[O-])c5ccccc5c4N)cc3)cc2)cc(S(=O)(=O)[O-])c2ccccc12.[OH3+].[OH3+].[Pt+4] | 66% | 78% (active) | 69.8%
COC(=O)/C=C(/CC(=O)OC)C(=O)OC | 15% | -1% | 77.8% (active)
CC[N+]1(C)CCC(O)(c2ccc(OC)cc2)C(C(=O)c2ccc(OC)cc2)C1 (configuration not stated) | 86% (active) | 97% (active) | 20.1%
N#CNC(N)=Nc1cc2ccccc2c2ccccc12 | 55% | 90% (active) | 91.3% (active)
CN(C)CCOC1(Cc2ccc(Cl)cc2Cl)CCC(C(C)(C)C)CC1 (configuration not stated) | 40% and 16% | 100% (active) | 99.1% (active) and 97.9% (active)
O=C1c2ccccc2C(=O)N1CCCC(=O)n1cc(F)c(=O)[nH]c1=O | 30% | 61% | 27.1%
Cc1cccc(/C=N/NC(=S)N2CCCC2)n1 | 2% | 94% (active) | 87% (active)
N#CC1=C(N)N(/N=C/c2ccccc2)C(c2ccccc2)C1(C#N)C#N (configuration not stated) | -4% | 46% | 45.7%
O=C(CSC(=S)N1CCCCC1)Nc1nc2c(s1)CCCC2 | 11% | 70% (active) | 72.2% (active)
O=[N+]([O-])c1cc(S(=O)(=O)Nc2ccccc2)ccc1Nc1ccccc1 | 68% | 91% (active) | 80.2% (active)
CCOC(=O)C#Cc1ccc([N+](=O)[O-])cc1 | -43% | -7% | 96.8% (active)
c1ccc2c(c1)sc1c3cnccc3ccc21 | -39% | -26% | 33%
NCCNCCNc1ccc(NCCNCCN)c2c1C(=O)c1c(O)ccc(O)c1C2=O | 32% | 34% | 7%
Oc1ccc(O)c(Cc2ccccc2)c1 | -25% | 47% | 97.4% (active)
